Many of the other results were omitted from the sample, so hits are more common in it than they were.
CBX7 inh: CBX7 chromodomain binding inhibitors, primary screen, biochemical, AlphaScreen; 66,000 compounds, 1.1% hits; normalised signal (fraction of DMSO) (test concentration not listed); Chromobox protein homolog 7 (Homo sapiens), O95931; AlphaScreen His6-CBX7 / biotin-H3K27me3 peptide binding; active compounds read low; in the data active means normalised signal below about 0.5
Target sequence (O95931 whole entry, looked up): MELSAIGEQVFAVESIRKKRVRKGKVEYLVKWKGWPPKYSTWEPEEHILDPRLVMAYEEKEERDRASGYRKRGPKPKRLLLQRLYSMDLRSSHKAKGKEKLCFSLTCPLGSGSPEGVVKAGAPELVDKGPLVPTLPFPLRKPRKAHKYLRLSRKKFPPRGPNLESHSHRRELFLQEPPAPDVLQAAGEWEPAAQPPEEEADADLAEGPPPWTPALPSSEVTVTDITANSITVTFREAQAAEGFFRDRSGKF
* marks the source's active call; other numbers are inactive results.

SMILES	CBX7 inh
O=C(CN1CC(c2ccccc2)CC1=O)Nc1ccc(Br)cc1 (stereo not given)	0.98
COc1ccc2[nH]c(C)c(CCNCc3cccc(OC)c3OC)c2c1	0.61
CCOc1ccccc1CN(CCc1ccc2c(c1)OCO2)Cc1ccc(F)c(F)c1	0.47*
COc1ccc2[nH]c(C)c(CCNCc3ccc(OC(F)(F)F)cc3)c2c1	0.42*
COc1ccc(/C=C/c2nc3ccccc3c(=O)n2-c2ccc(F)cc2)cc1	1.3
COc1ccc(Cl)cc1-n1c(/C=C/c2ccccc2)nc2ccccc2c1=O	0.99
CCCCc1ncc(CNCCc2c(C)[nH]c3ccc(OC)cc23)[nH]1	0.99
Cc1ccc(-n2c(/C=C/c3c[nH]c4ccccc34)nc3ccccc3c2=O)cc1	1
CCOc1ccccc1CN(CCc1ccc2c(c1)OCO2)Cc1ccccc1OC	0.95
Cc1ccccc1-n1c(CSc2ncccn2)nc2ccccc2c1=O	0.97
COc1ccc2[nH]c(C)c(CCNCc3ncc[nH]3)c2c1	0.18*
COc1ccc(/C=C/c2nc3ccccc3c(=O)n2-c2ccccc2Cl)cc1	1.2
COc1ccc2[nH]c(C)c(CCNCc3ccc4ccccc4n3)c2c1	0.55
Cc1cccc(-n2c(/C=C\c3ccc(F)cc3)nc3ccccc3c2=O)c1	1.3
COc1ccc2[nH]c(C)c(CCNCc3cccc(F)c3)c2c1	0.51
COc1ccc(CNCCc2c(C)[nH]c3ccc(OC)cc23)c(F)c1	0.62
CCOc1cc(CNCCc2c(C)[nH]c3ccc(OC)cc23)ccc1OC	0.72
Cc1ccc(F)cc1-n1c(/C=C/c2ccccc2)nc2ccccc2c1=O	0.88
CCOc1cc2c(cc1OCC)-n1cccc1C(c1ccc(OC(F)(F)F)cc1)NC2 (stereo not given)	0.83
COc1ccc(F)c(CNCCc2c(C)[nH]c3ccc(OC)cc23)c1	0.37*
COc1ccc2[nH]c(C)c(CCNCc3cccc(C(F)(F)F)c3)c2c1	0.2*
CCOc1ccc(CN(CCc2ccc3c(c2)OCO3)Cc2ccccc2)cc1	1.1
COCc1cc(C2SCC(=O)Nc3c2c(-c2ccccc2)nn3-c2ccccc2)ccc1OC (stereo not given)	0.75
COc1ccc2[nH]c(C)c(CCNCc3ccc(F)cc3)c2c1	0.5
COc1ccc(OC)c(CNCCc2c(C)[nH]c3ccc(OC)cc23)c1	0.71
